# Rows were chosen to be rich in hits. Some 3.5% of all compounds tested hit in one or more screens of this group.
# Anthrax LF prot – anthrax lethal factor protease inhibition. P15917. multiplex microsphere protease cleavage assay, LF. inhibition, % at 10 µM. 360,000 compounds, 0.12% hits. AID 588501
# BoNT-F LC inh – BoNT F light chain protease inhibition; Multiplex microsphere protease cleavage assay, flow cytometry; inhibition, % at 10 µM; 360,000 compounds, 0.22% hits; in the data active = inhibition above about 35%, passing the limit was not always enough; inconclusive = no clear call, values can overlap the other calls
# BoNT-A LC inh2 – BoNT A light chain protease inhibition | multiplex microsphere protease substrate cleavage, flow cytometry | inhibition, % at 10 µM | 360,000 compounds, 0.17% hits
# Bead autofluor – flagged as autofluorescent in microsphere protease counterscreen; 360,000 compounds, 3.1% hits; fluorescence intensity (test concentration not listed); compound autofluorescence counterscreen, microsphere flow cytometry; hits give high values; in the data active = fluorescence intensity above about 16000; inconclusive = no clear call, values can overlap the other calls
# BJeLR lethal – kills HRASV12-expressing BJeLR cells; BJeLR (HRASV12) viability, CellTiter-Glo ATP luminescence, 48 h; inhibition, % (no concentration beside the values); 300,000 compounds, 0.17% hits; AID 1554; in the data active = inhibition above about 50%; inconclusive = no clear call, values can overlap the other calls
# Hits are given with their value; . = inactive; ? = inconclusive; / = no result given. Cut-off read from the data, not from the text of the source, unless noted: active = inhibition above about 30%; inconclusive = no clear call, values can overlap the other calls; inactive = below that.
SMILES,Anthrax LF prot,BoNT-F LC inh,BoNT-A LC inh2,Bead autofluor,BJeLR lethal
COc1ccc(OC)c(C2=NOC(C(=O)NCC3CCCO3)C2)c1 (stereo unspecified),.,.,.,.,.
COc1ccc(S(=O)(=O)NCC(=O)NCc2cc(=O)n(C)c(=O)n2C)cc1,.,.,.,.,.
CCCCc1nnc(SCCSc2nnc(CCCC)n2N)n1N,.,.,.,23554,/
Cc1ccc2c(c1)CCCN2C(=O)C1CCCO1 (stereo unspecified),.,.,.,22991,.
CC1CN(S(=O)(=O)N(C)C)CCN1S(=O)(=O)N(C)C (stereo unspecified),.,.,.,19855,.
CNC(=O)COC(=O)c1[nH]c(C)c(C(C)=O)c1C,.,.,?,16399,.
CC(C)C[C@H]1CN(CCCC[C@H]2CNC(=O)C(=O)N2CCc2ccccc2)C(=O)C(=O)N1CCC1CCCCC1,.,.,.,.,/
Cc1ccc(OCC(=O)N(Cc2ccc(N(C)C)cc2)C2CCS(=O)(=O)C2)cc1C (stereo unspecified),.,?,.,.,.
CCOC(=O)c1c(C)[nH]c(C)c1C(=O)COC(=O)[C@@H](NC(=O)c1ccccc1OCC)C(C)C,.,.,.,23944,.
CC(C)(C)c1ccccc1OCCCCCNCCO,.,.,.,18177,.
COc1ccc(C2C3=C(N=C4SCC(=O)N42)c2ccccc2CC3)cc1 (stereo unspecified),.,.,.,.,.
O=C(O)C1CCCCC1C(=O)NCCC(c1ccccc1)c1ccccc1 (stereo unspecified),.,.,.,.,.
CS(=O)(=O)N(CC(=O)Nc1ccccc1C(=O)NCc1ccco1)c1ccc2c(c1)OCCO2,.,.,.,23961,.
CC(C)NS(=O)(=O)c1ccc(OCC(=O)Nc2ccc(F)cc2F)cc1,.,.,.,24368,.
Cc1c(NC(=O)C(C)Oc2ccc(Br)cc2Cl)c(=O)n(-c2ccccc2)n1C (stereo unspecified),.,.,.,.,.
Cc1ccc(OCC(=O)Nc2ccc3c(c2)nc2n3CCOC2)cc1,.,.,?,20169,.
O=C(Nc1nc(-c2ccccn2)cs1)c1cccc(S(=O)(=O)N2CCOCC2)c1,.,.,.,.,/
COc1ccc(NC(=O)C2(C)CCN2Cc2cccc(OC)c2F)cc1OC (stereo unspecified),.,.,.,.,/
NS(=O)(=O)c1ccc(CNC(=O)NC23CC4CC(CC(C4)C2)C3)cc1,.,.,?,17603,.
COc1ccc(Oc2ccc3c(C(F)(F)F)cc(C(F)(F)F)nc3n2)cc1,.,.,?,22263,.
C=CCn1c(CCNC(=O)c2cccs2)nnc1SCC(=O)Nc1cccc(F)c1,.,.,.,17039,.
COc1ccccc1Cc1c(C(C)(C)C)nc2c3ccccc3ccn12,.,.,.,.,/
O/N=C(\c1ccccc1)C(O)c1ccccc1 (stereo unspecified),.,.,.,.,.
C[C@@H](c1ccccc1)N1C[C@@H](COCc2ccccc2)Oc2cc(N3CC[C@@H](N(C)C)C3)ccc2S1(=O)=O,.,.,.,.,/
O=C(c1cc(-c2ccc3c(c2)OCO3)on1)N1CCOCC1,.,.,?,23477,.
SMILES,Anthrax LF prot,BoNT-F LC inh,BoNT-A LC inh2,Bead autofluor,BJeLR lethal
CCCn1c2c(c(O)c(C(=O)Nc3ncccc3C)c1=O)CCCC2,.,.,.,22788,.
COc1ccc(-c2nn3c(-c4ccccn4)nnc3s2)cc1OC,.,.,?,19421,.
CCC(C)NC(=O)c1ccccc1NC(=O)CN(c1ccc(OC)cc1)S(C)(=O)=O (stereo unspecified),.,.,.,23469,.
Cc1c(C(=O)NCCSCc2ccc(Cl)cc2Cl)cccc1[N+](=O)[O-],.,.,.,.,.
O=S(=O)(c1ccc2oc3ccccc3c2c1)N1CCOCC1,.,.,.,16805,.
CCCn1c(CCNC(=O)c2cccs2)nc2ccccc21,.,.,.,.,.
CCOC(=O)c1sc(C)c(C(=O)NCCCN2CCOCC2)c1N,.,.,.,.,.
N#Cc1cccc(C(=O)OCC(=O)NCc2ccco2)c1,.,.,.,.,.
COc1cccc(NC(=O)CSc2nnc(Cc3cccs3)n2-c2ccc(C)cc2)c1,.,.,?,.,.
CCN(CC)C(=O)CSc1nnc(-c2ccccc2)n1N,.,.,.,21307,.
CC1CCCCC1NC(=O)C1CCN(S(=O)(=O)N2CCOCC2)CC1 (stereo unspecified),.,.,.,.,.
COc1ccccc1Oc1ccccc1C(=O)O,.,.,.,16152,.
C=CCn1c(SCC(=O)Nc2ccccc2C)nnc1-c1ccncc1,.,.,.,.,.
CCCSc1cc(=O)n(-c2ccccc2)nc1C(=O)OCC,.,.,.,22530,.
COC(=O)[C@H](Cc1ccccc1)NC(=O)N1CCN(Cc2ccccc2)CC1,.,.,.,23718,.
COc1ccc(S(=O)(=O)N(C)C[C@H]2Oc3ncc(Br)cc3C(=O)N([C@@H](C)CO)C[C@@H]2C)cc1,.,.,.,.,/

# Compound activity as filed in PubChem BioAssay.
